Reference: the supplement of paper PMC4022240
± gives the standard deviation.

How the values were obtained:
Experiment in all cases: peptide microarray binding signal (635 nm), min-max normalized on array (fraction of array maximum); higher = stronger binding
Conditions in all cases: peptide region: H4 1-13
[1] = target: T1, HaloTag-ATRX ADD domain (163-292)
T1 chain: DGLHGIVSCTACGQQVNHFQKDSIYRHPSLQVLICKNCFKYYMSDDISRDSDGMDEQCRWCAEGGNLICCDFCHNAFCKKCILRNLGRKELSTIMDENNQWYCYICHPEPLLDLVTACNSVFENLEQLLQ
Method in brief: (§1)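 Within each library, mean intensities of triplicate spots were min-max scaled to give the binding signal. The spots were histone 13-mer peptide–cellulose conjugates on nitrocellulose with a Cy3 tracer, blocked overnight at 4°C. They were then probed for 1 h at 4°C using biotin-labelled HaloTag reader fusions (10 nM to 1 μM) with streptavidin-Alexa Fluor 647 or rabbit histone antibodies (1:10,000 to 1:2,000) with anti-rabbit Alexa 647, and scanned at 635 nm for signal and 532 nm for misprints on an Axon GenePix 4000B.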

[2] = target: HaloTag-ING2 PHD (mouse Ing2 200-280)
Method in brief: as §1

[3] = target: anti-H3K4me3 antibody ab8580
Method in brief: as §1

[4] = target: anti-H3K9me3 antibody ab8898
Method in brief: as §1

[5] = peptide modifications: H4S1ph, binder concentration: 1:2,000 dilution
[6] = peptide modifications: H4S1ph, binder concentration: 1:10,000 dilution
[7] = peptide modifications: H4S1ph H4R3me1, binder concentration: 1:2,000 dilution
[8] = peptide modifications: H4S1ph H4R3me1, binder concentration: 1:10,000 dilution
[9] = peptide modifications: H4R3me1, binder concentration: 1:2,000 dilution
[10] = peptide modifications: H4R3me1, binder concentration: 1:10,000 dilution
[11] = peptide modifications: H4R3cit, binder concentration: 1:2,000 dilution
[12] = peptide modifications: H4R3cit, binder concentration: 1:10,000 dilution
[13] = peptide modifications: H4S1ph H4R3me2s, binder concentration: 1:2,000 dilution
[14] = peptide modifications: H4S1ph H4R3me2s, binder concentration: 1:10,000 dilution

B1: H4 1-13 Sph G R G K G G K G L G K G (peptide)
chain: SGRGKGGKGLGKG
- peptide microarray binding signal ([1]; peptide modifications: H4S1ph, binder concentration: 50 nM): 0.00608 ± 0.0013
- peptide microarray binding signal ([1]; peptide modifications: H4S1ph, binder concentration: 500 nM): 0.0121 ± 0.00045
- peptide microarray binding signal ([2]; peptide modifications: H4S1ph, binder concentration: 10 nM): 0.00328 ± 0.00014
- peptide microarray binding signal ([2]; peptide modifications: H4S1ph, binder concentration: 100 nM): 0.0039 ± 0.00041
- peptide microarray binding signal [3, 5]: 0.00111 ± 0.00012
- peptide microarray binding signal [3, 6]: 0.00131 ± 2.6e-05
- peptide microarray binding signal [4, 5]: 0.000362 ± 6.3e-06
- peptide microarray binding signal [4, 6]: 0.00075 ± 7.9e-06

B2: H4 1-13 Sph G Rme G K G G K G L G K G (peptide)
chain: SGRGKGGKGLGKG
- peptide microarray binding signal ([1]; peptide modifications: H4S1ph H4R3me1, binder concentration: 50 nM): 0.00467 ± 0.00075
- peptide microarray binding signal ([1]; peptide modifications: H4S1ph H4R3me1, binder concentration: 500 nM): 0.0107 ± 0.00059
- peptide microarray binding signal ([2]; peptide modifications: H4S1ph H4R3me1, binder concentration: 10 nM): 0.00149
- peptide microarray binding signal ([2]; peptide modifications: H4S1ph H4R3me1, binder concentration: 100 nM): 0.00276 ± 6.8e-05
- peptide microarray binding signal [3, 7]: 0.000132 ± 1.5e-06
- peptide microarray binding signal [3, 8]: 0.000742 ± 1.3e-05
- peptide microarray binding signal [4, 7]: 0.000347 ± 7e-06
- peptide microarray binding signal [4, 8]: 0.000577 ± 1.2e-05

B3: H4 1-13 S G Rme G K G G K G L G K G (peptide)
chain: SGRGKGGKGLGKG
- peptide microarray binding signal ([1]; peptide modifications: H4R3me1, binder concentration: 50 nM): 0.00483 ± 0.00013
- peptide microarray binding signal ([1]; peptide modifications: H4R3me1, binder concentration: 500 nM): 0.00838 ± 0.0007
- peptide microarray binding signal ([2]; peptide modifications: H4R3me1, binder concentration: 10 nM): 0.00477 ± 0.00017
- peptide microarray binding signal ([2]; peptide modifications: H4R3me1, binder concentration: 100 nM): 0.0127 ± 0.0019
- peptide microarray binding signal [3, 9]: 0.00125 ± 0.00022
- peptide microarray binding signal [3, 10]: 0.0012 ± 1.2e-05
- peptide microarray binding signal [4, 9]: 0.000544 ± 6.8e-05
- peptide microarray binding signal [4, 10]: 0.00115 ± 2e-05

B4: H4 1-13 S G Rcit G K G G K G L G K G (peptide)
chain: SGRGKGGKGLGKG
- peptide microarray binding signal ([1]; peptide modifications: H4R3cit, binder concentration: 50 nM): 0.00524 ± 0.00048
- peptide microarray binding signal ([1]; peptide modifications: H4R3cit, binder concentration: 500 nM): 0.0149 ± 0.00041
- peptide microarray binding signal ([2]; peptide modifications: H4R3cit, binder concentration: 10 nM): 0.00209 ± 0.00016
- peptide microarray binding signal ([2]; peptide modifications: H4R3cit, binder concentration: 100 nM): 0.00468 ± 0.00014
- peptide microarray binding signal [3, 11]: 0.00104 ± 0.00043
- peptide microarray binding signal [3, 12]: 0.001997 ± 1.8e-05
- peptide microarray binding signal [4, 11]: 0.00199 ± 3.7e-05
- peptide microarray binding signal [4, 12]: 0.00161 ± 4.1e-05

B5: H4 1-13 Sph G Rme2s G K G G K G L G K G (peptide)
chain: SGRGKGGKGLGKG
- peptide microarray binding signal ([1]; peptide modifications: H4S1ph H4R3me2s, binder concentration: 50 nM): 0.0052 ± 0.0008
- peptide microarray binding signal ([1]; peptide modifications: H4S1ph H4R3me2s, binder concentration: 500 nM): 0.00852 ± 0.00024
- peptide microarray binding signal ([2]; peptide modifications: H4S1ph H4R3me2s, binder concentration: 10 nM): 0.00346 ± 0.00014
- peptide microarray binding signal ([2]; peptide modifications: H4S1ph H4R3me2s, binder concentration: 100 nM): 0.00865 ± 0.00015
- peptide microarray binding signal [3, 13]: 0.00119 ± 0.0001
- peptide microarray binding signal [3, 14]: 0.0012 ± 1.2e-05
- peptide microarray binding signal [4, 13]: 0.000408 ± 1.8e-05
- peptide microarray binding signal [4, 14]: 0.000923 ± 9.6e-06
